Assay outcomes deposited in PubChem by National Center for Advancing Translational Sciences (NCATS).
Shiga inhibitor = inhibitors of Shiga toxin in Vero cells; Vero cells, Shiga toxin protein synthesis inhibition reporter; inhibition, % at 38.7 µM; 290,000 compounds, 9.2% hits; in the data active = inhibition mostly above about 28%, no sharp cut-off; inactive = mostly below about 43%; note: 0% is about no effect
SARS PLP yeast = blocks SARS-CoV papain-like protease in a yeast assay. Potency, µM (series often up to 32.9 µM), without a hit: at the top dose activity, positive = growth rescue, actives largely listed as activators. 330,000 compounds, 0.19% hits. S. cerevisiae expressing SARS-CoV PLpro, growth rescue. AID 485353; note: potency is the fitted concentration of half-maximal effect; 0% is about no effect; nearly all actives have a fitted effect of over 55% in size
Pf growth 48h = inhibits P. falciparum growth in the first generation, 48 h | P. falciparum luciferase growth in erythrocytes, 48 h | Potency, µM (series often up to 28.7 µM), inactives show at the top dose activity change, negative = inhibition, actives largely listed as inhibitors | 310,000 compounds, 5.9% hits; active = well fitted inhibition curve with a large enough effect; inconclusive = small, poorly fitted or top-dose-only effect, or another doubt; inactive = no such curve, though single readings can be large or run the other way; note: potency is the fitted concentration of half-maximal effect; % is set by controls: 0 for no effect and ±100 for the full control effect
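Luciferase-expressing P. falciparum in infected erythrocytes (2% hematocrit, 0.1% parasitemia final) in RPMI 1640/0.5% Albumax were exposed to compound for 48 hours at 37 C, 5% CO2; growth read as luminescence.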
Pf growth 96h = inhibits malaria parasite growth, 96 h | 320,000 compounds, 6.9% hits | Potency, µM (titrated, usually from 28.7 µM), for inactives: at the highest dose activity change, negative = inhibition, usual class: inhibitors | P. falciparum luciferase reporter growth, 96 h; active = well fitted inhibition curve with a large enough effect; inconclusive = small, poorly fitted or top-dose-only effect, or another doubt; inactive = no such curve, though single readings can be large or run the other way; note: potency is the fitted concentration of half-maximal effect; % is set by controls: 0 for no effect and ±100 for the full control effect
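Parasite growth measured via integrated firefly luciferase reporter in P. falciparum. Infected erythrocytes at 2% hematocrit, 0.05% parasitemia final were treated 96 hours at 37 C under 5% CO2, and luminescence was read.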
NS1 function inh = influenza NS1 inhibition. Potency, µM (top dose mostly 46.1 µM), for the others: at the highest dose activity, positive = more growth. 270,000 compounds, 0.4% hits; note: potency is the fitted concentration of half-maximal effect; actives are rising curves; nearly all actives have a fitted effect of over 50% in size
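A cell-based growth assay was used: compounds that relieve NS1-induced slow growth of budding yeast raise OD600. Assay medium was yeast nitrogen base with ammonium sulphate and -URA supplement, pH 6.0, with 2% galactose.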
CHX counter = affects cycloheximide protein synthesis inhibition readout, counter-screen | max response, % | cell reporter, cycloheximide protein synthesis inhibition counterscreen | 300,000 compounds, 12% hits; in the data active = max response mostly above about 13%, no sharp cut-off; inactive = mostly below about 14%; note: read at 38.3 µM for the half of the compounds with a filed dose; 0% is about no effect
The depositor's hits bear a star; i = inactive; ? = inconclusive; . = not tested or not shown; ! = not confirmed by another sample. An excerpt weighted towards active compounds, which were near 21% of everything screened. Unless noted, calls come from the whole dose curve.

SMILES | Shiga inhibitor | SARS PLP yeast | Pf growth 48h | Pf growth 96h | NS1 function inh | CHX counter
O=C(c1cc(F)c(F)cc1Cl)N1CCN(c2ncccn2)CC1 | 5.0 | 4.5% | -1.8% | 5.22µM* | 12.9% | -0.3
COc1cccc(CN2CCN(c3ccc(F)cc3)C2=O)c1 | 33.0 | -0.8% | 33.7% | ? | 3.6% | 34.5*
NC(=O)c1csc(-c2ccc(CO)o2)n1 | . | . | . | . | -2.8% | .
COc1ccc(CNC(=O)CN(C(=O)CCC(=O)Nc2ccccn2)c2ccc3c(c2)OCO3)cc1 | 93.2 | -0.5% | -15.3% | -17.3% | -3.4% | 5.6
COc1cc(C(C)=O)ccc1Oc1ncccn1 | 6.5 | -3.2% | 46.8% | 39.8% | 2.1% | -3.9
CS(=O)(=O)c1ccc2nc(NC(=O)c3cccc([N+](=O)[O-])c3)sc2c1 | 75.4* | 2.5% | 35.1% | ? | -5.0% | 30.8*
CCN(c1ccccc1)S(=O)(=O)c1cccc(C(=O)Nc2ccc(C)cn2)c1 | 17.4 | -6.4% | 8.28µM* | 9.28µM* | -27.0% | -1.5
CN(C)C(=O)CCc1ccc2c3c([nH]c2c1)[C@]1(CCC2CCCC2)[C@@H](C(=O)N2CCOCC2)C[C@H](CC(=O)NC(C)(C)C)C(=O)N1CC3 | . | -9.1% | . | . | . | .
CC1CCC(NC(=O)CSc2ccc(S(=O)(=O)N(C)C)cn2)CC1 (stereo unspecified) | . | 0.9% | ? | ? | . | .
COc1ccc2c(c1)[C@@]13CCC=C[C@H]1[C@@H](C2)NCC3 | . | . | 11.7µM* | -6.4% | . | .
COc1ccc(CCN2CC(C(=O)NCc3nc4ccccc4n3C)CCC2=O)cc1 (stereo unspecified) | -10.3 | 8.7% | ? | ? | 2.0% | 4.6
N#Cc1ccc(CN2CCN(C(=O)c3cc(Cl)c4c(c3)OCCO4)CC2)cc1 | . | -7.2% | ? | 8.5% | . | .
O=C1C2CC=C(Cl)CC2C(=O)N1CCN1CCOCC1 (stereo unspecified) | -16.4 | 1.5% | . | 2.0% | -6.1% | -3.5
CCN(Cc1cnn(C)c1)C(=O)CC1C(=O)NCCN1Cc1cccc(OC)c1OC (stereo unspecified) | -14.1 | -0.6% | 4.5% | 19.7% | 4.0% | 1.1
CCOC(=O)n1c(=O)n(Cc2ccc(Cl)c(Cl)c2)c2ccccc21 | -12.2 | -20.2% | ? | ? | -21.2% | -2.9
CC(C)NC(=O)N(C)C[C@H]1Oc2ccc(NS(=O)(=O)c3ccccc3)cc2C(=O)N([C@H](C)CO)C[C@@H]1C | . | -4.7% | . | . | . | .
CCCN(CC(=O)Nc1ccccc1Br)CC(=O)Nc1ccc(F)c(F)c1F | 3.9 | -40.4% | ? | -20.2% | -20.3% | 6.6
Cc1cnn(-c2cc(N/N=C/c3ccccc3F)ncn2)c1 | -10.3 | -6.1% | 25.3% | 13.1µM* | 1.5% | -4.4
Cc1ccc(-c2nn(-c3ccccc3)cc2C(=O)Nc2ccc(C)c(S(=O)(=O)N3CCOCC3)c2)cc1 | 11.1 | -0.3% | 10.4µM* | ? | 9.9% | 9.2
CC(C)c1ccc(NC(=O)N2CCOCC2)cc1 | 62.3* | 2.0% | 45.7% | 101.6% | 5.9% | 38.5*
CN(C)S(=O)(=O)c1cccc(C(=O)NCC(C)(C)CNC(=O)c2cccc(S(=O)(=O)N(C)C)c2)c1 | 14.2 | -2.3% | ? | -19.1% | -14.5% | 11.2
O=C(NCC(=O)N(c1ccc(F)cc1)C(C(=O)NC1CCCC1)c1cccnc1)c1ccco1 (stereo unspecified) | 25.1 | 1.4% | 7.5% | ? | -13.8% | -2.4
O=C(OCc1ccccc1)/C(=C/c1ccccc1Cl)NC(=O)c1ccco1 | -4.5 | -3.8% | 14.6% | 54.0% | -19.7% | 9.8
C#CCNC(=O)C1=C[C@H](c2ccc(Br)cc2)C[C@H](OCCCCO)O1 | 30.9* | -1.8% | ? | ? | -4.7% | 12.1*
O=C(NC(=S)Nc1ccc(N2CCCCC2)cc1)c1ccc2c(c1)OCCO2 | 97.7* | 12.1% | 131.2% | 73.4% | 13.6% | 58.2*
SMILES | Shiga inhibitor | SARS PLP yeast | Pf growth 48h | Pf growth 96h | NS1 function inh | CHX counter
CCSc1nnc(-c2ccccc2SC)o1 | 35.0 | 0.7% | i | 8.28µM* | . | 20.3
CCOC(=O)c1sc(NC(=O)CSc2nc3c(c(=O)n2-c2ccc(F)cc2)SCC3)c(C(=O)OCC)c1C | -6.3 | -16.1% | 2.62µM* | 2.94µM* | 8.4% | -1.9
COc1ccc(NC(=O)c2oc3ccccc3c2NC(=O)c2ccc(OC)c(OC)c2)c(OC)c1 | . | . | . | . | -7.7% | .
COc1ccc(CCCNC(=O)C2CCC(=O)N(CCc3cccc(F)c3)C2)cc1 (stereo unspecified) | 22.4 | 1.2% | 2.0% | 4.15µM* | -16.0% | 9.9
CCN(CC)c1nc(C#N)cc(-c2ccc(OC)cc2)n1 | -16.9 | -11.3% | 13.1µM* | 7.38µM* | -5.9% | -1.7
COc1ccc(N2CCN(C(=O)c3cc(S(=O)(=O)N4CCCCCC4)ccc3OC)CC2)cc1 | . | 1.7% | 11.7µM* | ? | . | .
Cc1cc(NC(=O)CN2C(=O)NC3(CCCCCC3)C2=O)no1 | -12.5 | -0.9% | -4.5% | 22.2% | 2.7% | 11.8
CCN(CC)c1ccc(C=Nc2ccc(N(C)C)cc2)c(O)c1 | 90.6* | -14.5% | ? | ? | -10.2% | 53.6*
CCNS(=O)(=O)c1ccc2nc(NC(=O)c3cccnc3)sc2c1 | 84.4* | 1.6% | 1.1% | . | 13.4% | 32.8*
COc1ccc(S(=O)(=O)Nc2ccccc2OC)cc1NC(=O)c1cc2ccccc2oc1=O | 148.0* | 22.5% | 16.9% | -9.9% | 18.0% | 38.4*
Cc1ccccc1NCc1nnc2n1CCCCC2 | -2.9 | -0.4% | -5.0% | 9.2% | 3.4% | -3.3
COc1ccccc1C(=O)Nc1cc2ccccc2oc1=O | 43.3* | 3.8% | . | 52.5% | ? | 18.7*
COc1ccc(NC2c3ccccc3C(=O)N2c2cccnc2)cc1 (stereo unspecified) | 7.8 | 1.5% | ? | 10.4µM* | 0.6% | -1.5
CCN(CC(=O)Nc1ccc(NC(C)=O)cc1)C(=O)CCCc1nc2ccccc2c(=O)[nH]1 | . | -2.1% | 12.1% | 19.2% | . | .
COc1cccc(NC(=O)CCCN2C(=O)C3CC=CCC3C2=O)c1 (stereo unspecified) | 9.6 | 1.2% | 52.2% | 43.0% | 8.8% | 9.0
CN(C)[C@@H]1C(=O)C(C(N)=O)=C(O)[C@@]2(O)C(=O)C3=C(O)c4c(O)cccc4[C@@](C)(O)C3[C@H](O)C12 (stereo partly specified) | . | . | 14.7µM*! | 11.7µM*! | . | .
Cc1[nH]n(-c2ccccc2)c(=O)c1/C=C1\C=NN=C1c1ccccc1 | 97.8* | -2.0% | 16.7% | 20.7% | 0.7% | 66.9*
